High-throughput results from PubChem.
A selection: hits, their analogues and other compounds. The true share with any hit is near 8.9%.
MCF10A rereplic – inducers of DNA re-replication in MCF 10A breast cells | MCF 10A DNA re-replication, Hoechst nuclear intensity, 48 h | Potency, µM (highest dose often 46.1 µM), for the others: at the top dose activity, positive = re-replication, hits mostly activators | hit rate 2.9% among 350,000 | AID 624296; note: potency is the fitted concentration of half-maximal effect; % of control where 0% means no effect; nearly all actives have a fitted effect of over 50% in size
SW480 rereplic – DNA re-replication induction in SW480 cells; SW480 DNA re-replication, Hoechst DNA content imaging, 48 h; Potency, µM (doses to about 46.1 µM), without a hit: at the top dose re-replication activation, actives largely listed as activators; hit rate 1.8% among 340,000; AID 624297; note: potency is the fitted concentration of half-maximal effect; % of control where 0% means no effect; nearly all actives have a fitted effect of over 55% in size
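Treated cells incubate 48 hr (37 C, 5% CO2), are stained 40 min with Hoechst, and nuclear fluorescence is enumerated; a rise in nuclei with high DNA signal marks re-replication.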
DRD3 agonist – D3 dopamine receptor (human) agonism | D3R DiscoveRx beta-arrestin cells, luminescence, 90 min | hit rate 0.58% among 410,000 | max activation, % | AID 652048; in the data active = max activation above about 30%; note: 0% is about no effect
Target sequence (P35462 whole entry, looked up): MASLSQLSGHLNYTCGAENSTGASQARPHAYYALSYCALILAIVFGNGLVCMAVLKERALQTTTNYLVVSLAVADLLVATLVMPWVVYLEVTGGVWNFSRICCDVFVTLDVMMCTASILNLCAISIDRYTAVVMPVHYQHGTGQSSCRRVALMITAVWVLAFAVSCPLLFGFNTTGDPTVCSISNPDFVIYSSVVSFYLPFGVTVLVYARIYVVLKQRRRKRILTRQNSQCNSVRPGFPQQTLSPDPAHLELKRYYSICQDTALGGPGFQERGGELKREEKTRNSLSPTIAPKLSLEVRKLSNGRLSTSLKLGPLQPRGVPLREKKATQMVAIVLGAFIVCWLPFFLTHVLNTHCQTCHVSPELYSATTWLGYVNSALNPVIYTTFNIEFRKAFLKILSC
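Agonist-mode cell screen: cells plated at 1500/well and incubated overnight at 37 °C, then exposed to library compounds for 90 min at 37 °C. Detection reagent was added for 30–60 min at room temperature, and luminescence was read.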
DRD3 antagonist – blocks the human D3 dopamine receptor | P35462 | D3R cells, DiscoveRx beta-arrestin luminescence, antagonist mode; hits give low values | max response, negative = inhibition, % | hit rate 2.5% among 360,000; in the data active = max response below about -50%; inconclusive = no clear call, values can overlap the other calls; note: % is set by controls: 0 for no effect and ±100 for the full control effect
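Cells expressing the human receptor were seeded at 1500 cells/well, incubated overnight at 37 degrees C in 5% CO2, then exposed to library compounds with dopamine controls for 90 minutes at 37 degrees C before luminescent detection.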
KB-3-1 cytotox – KB-3-1 parental cell cytotoxicity. KB-3-1 viability, CellTiter-Glo ATP luminescence, 72 h. AID 1347075. Potency, µM (top dose mostly 46.1 µM), usual class: cytotoxic. hit rate 1.4% among 400,000; note: potency is the fitted concentration of half-maximal effect; % is set by controls: 0 for no effect and ±100 for the full control effect; nearly all actives have a fitted effect of over 60% in size
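Screening of KB-3-1 cells (DMEM, 10% FBS, phenol-red free) ran from lowest to highest compound concentration; after 72 h at 37 °C viability was read luminescently and curves fitted.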
KB-V1 cytotox – kills drug-selected multidrug resistant KB-V1 cells; KB-V1 MDR cells viability, CellTiter-Glo, 72 h; hit rate 3.4% among 400,000; Potency, µM (highest dose often 46.1 µM), actives largely listed as cytotoxic; note: potency is the fitted concentration of half-maximal effect; % is set by controls: 0 for no effect and ±100 for the full control effect; nearly all actives have a fitted effect of over 60% in size
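In this primary screen, KB-V1 cells overexpressing P-gp are incubated with library compounds (lowest to highest concentration) for 72 h at 37 degrees C before a luminescent ATP viability read.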
Starred values were filed as active, the others as inactive; i = inactive; u = inconclusive; x = not tested or not shown; ! = not confirmed by another sample. Unless noted, calls come from the whole dose curve; as a rule, active = well fitted curve in the direction sought with a large enough effect; inconclusive = small, poorly fitted or top-dose-only effect, or another doubt; inactive = no such curve, though single readings can be large; an effect the other way counts as inactive or inconclusive.

SMILES	MCF10A rereplic	SW480 rereplic	DRD3 agonist	DRD3 antagonist	KB-3-1 cytotox	KB-V1 cytotox
CC1(c2ccccc2)NC(=O)N(CC(=O)Nc2ccc([N+](=O)[O-])cc2)C1=O (stereo not drawn)	10%	-1%	-8	1	i	i
Cc1cc(C)cc(S(=O)(=O)c2cn(C)c3cc(N4CCN(C)CC4)c(F)cc3c2=O)c1	23µM*	-10%	1	16	i	u
COc1ccccc1CNS(=O)(=O)c1cc(C)ccc1OC	-15%	-4%	1	36	i	u
CCOC(=O)C1=C(COC(=O)CCOc2ccc(OC)cc2)NC(=O)NC1C (stereo not drawn)	-6%	-16%	1	8	i	i
Cc1ccc(NC(=O)CCl)c(C)c1	u	u	4	-1	16µM*	u
COc1ccc(NC(=O)C[C@H]2C(=O)N(c3ccc(Br)cc3)C[C@@H]2CSC)cc1	x	x	-10	-29	i	i
O=C(c1cc(-c2ccc(Cl)cc2)n[nH]1)N1CCN(S(=O)(=O)c2ccc(Br)s2)CC1	x	x	13	x	i	u
CC(=O)N/N=C/c1cc(C(C)C)cc(/C=N/NC(C)=O)c1O	18µM*	15µM*	10	-11	i	u
COc1ccc2c(c1)C(C)=CC(C)(C)N2S(=O)(=O)c1ccc(NC(C)=O)cc1	u	1.5µM*	-10	u	2.1µM*	i
C[C@@H]1CN([C@@H](C)CO)C(=O)CCCn2nncc2CO[C@@H]1CN(C)C(=O)OCc1ccccc1	x	x	2	-13	i	i
O=C1C=CC(=O)N1Cc1ccccc1	u	u	-111	-139*	u	i
COCC(C)n1c(-c2ccc3c(c2)NC(=O)CO3)csc1=Nc1ccc(OC(F)F)cc1 (stereo not drawn)	3.3µM*	u	23	u	9.2µM*!	u
COc1cc(OC)c(NC(=O)c2ccc3c(c2)N(Cc2ccc(C)cc2)CCS3)cc1Cl	x	x	0	x	i	i
CCN(CC(=O)NCc1cccs1)C(=O)CCCOc1ccc(C(C)(C)C)cc1	16%	-1%	-3	-6	u	21µM*
CCN(Cc1ccccc1)C1CCN(Cc2ccc(SC)cc2)CC1	u	0%	-9	-20	i	u
CCCC(c1nnnn1CC1CCCO1)N1CCN(c2ccccc2)CC1 (stereo not drawn)	4%	4%	20	12	i	i
CCN(CC(=O)Nc1c(F)cccc1F)C(=O)C1CCN(c2ncnc3sc(C)c(C)c23)CC1	17%	3%	19	14	i	13µM*
COc1ccc(C(=O)c2ccc(Cl)cc2)cc1	1%	-5%	4	2	i	i
c1ccc(N2CCN(c3ncnc4scc(-c5cccs5)c34)CC2)cc1	u	u	51*	39	i	u
N#Cc1ccc(-c2cccnc2)nc1SCC(=O)Nc1sc2c(c1C#N)CCC2	11%	8%	0	-21	i	i
CC(C)(C)OC(=O)CNC(=O)c1[nH]cnc1C(=O)NC1CCN(C(=O)OC(C)(C)C)CC1	10%	-5%	1	29	i	i
Nc1c(-c2ccccc2)cnn1-c1cccc([N+](=O)[O-])c1	6%	-13%	-3	9	i	23µM*
CCOC(=O)C(=Cc1ccc(-n2cncn2)cc1)C(=O)OCC	4.6µM*	16µM*	-17	-64*	u	i
CCOC(=O)c1ccc(NC(=O)C(C)Sc2nc(=O)cc(N)n2CCc2ccccc2)cc1 (stereo not drawn)	x	x	5	x	i	i
CCOC(CNC(=O)c1cc(C)nn1-c1ccccc1)OCC	1%	-13%	7	32	i	i
SMILES	MCF10A rereplic	SW480 rereplic	DRD3 agonist	DRD3 antagonist	KB-3-1 cytotox	KB-V1 cytotox
CSc1nn(Cc2ccc(C)cc2)c(N)c1S(=O)(=O)c1ccccc1	x	x	4	x	i	i
Cc1ccccc1NC(=O)CCCN1C(=O)C2CC=CCC2C1=O (stereo not drawn)	1%	25%	5	2	i	i
COc1cc(C(=O)Nc2ccc(S(=O)(=O)N3CCOCC3)cc2)c([N+](=O)[O-])cc1OC	-34%	-19%	40*	-11	i	i
CCN=c1scc(-c2ccc3c(c2)NC(=O)CO3)n1N=C1CCCC1	u	2%	15	7	u	u
O=C1/C(=C/c2cccc([N+](=O)[O-])c2)CCc2ccccc21	u	u	-8	u	u	16µM*
CC(C)c1ccc(-c2noc(C3CCCN(C(=O)c4ccc(F)cc4F)C3)n2)cc1 (stereo not drawn)	12µM*	u	-14	58	u	u
Nc1ccc(-c2cc(-c3cccc(N)c3)nc(-c3ccccc3)n2)cc1	16µM*	u	-4	6	u	i
Cn1ncc2c(O/N=C(\N)c3ccc(C(C)(C)C)cc3)ncnc21	18µM*	9.2µM*	12	6	u	13µM*
CCCC(c1nnnn1C1CCCCC1)N1CCN(c2ncccn2)CC1 (stereo not drawn)	0%	-18%	-3	u	i	i
O=C(CC(NC(=O)c1ccccc1Cl)c1ccccc1)NCCc1ccc(Cl)cc1 (stereo not drawn)	4%	-3%	0	-16	i	8.2µM*
O=c1oc(-c2ccccc2F)nc2c1cnn2-c1ccccc1	18%	1%	-23	-65*	i	i
Cc1ccc(NS(=O)(=O)c2cc3c(cc2Cl)CCC(=O)N3)cc1Cl	x	x	x	x	i	i
COc1cc(F)ccc1-c1cc(C(=O)NCc2cccc(Cl)c2)[nH]n1	x	x	-10	u	i	i
Cc1cc(/C=N\NC(=O)CC(=O)NC2CCCCC2)c(C)n1-c1cccc(Cl)c1Cl	u	u	-9	-24	u	23µM*
CCOC(=O)C1=C(CN2CCN(c3ccccc3F)CC2)NC(=O)NC1c1ccc(Cl)cc1 (stereo not drawn)	x	x	-3	x	i	i
Cc1ccccc1CN(C)CCS(=O)(=O)c1cc(Cl)ccc1Cl	9.2µM*	18µM*	-9	-27	u	u
Cc1cc2nn(-c3ccc(F)cc3)nc2cc1NC(=O)c1cccc([N+](=O)[O-])c1C	x	x	5	x	i	i
COc1ccc2c(c1)CC/C(=C\Nc1ccc3c(c1)OCO3)C2=O	2%	-2%	-4	-3	i	i
[O-]/C(=C(\C(=S)Nc1cccc2ccccc12)[n+]1ccccc1)c1ccc(Cl)s1	u	-1%	-17	-2	i	i
N#CC1=C(N)N2C(=C(C#N)C1c1cccc(Br)c1)Nc1ccccc12 (stereo not drawn)	21µM*	15µM*	21	21	u	5.8µM*
CCCCn1c(CN2CCN(c3cccc(Cl)c3)CC2)nc2c1c(=O)[nH]c(=O)n2C	u	5.8µM*	5	26	u	i
O=C(CN1C(=O)CC(c2ccccc2)Sc2ccccc21)Nc1cccc(Cl)c1 (stereo not drawn)	x	x	3	x	u	21µM*
